Results published in PubChem BioAssay (NCI).
Compounds without any hit were thinned out: in the full panel of roughly 83,000, 20% have a hit.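 Note: values are percent growth. 100 is the growth of untreated cells, values between 100 and 0 indicate rising inhibition; between -100 and 0 indicates cell death.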 Active and inactive are the calls of the source. How the source made its calls: active means growth percent below 10; inactive means the rest.

Legend:
Assay in all cases: NCI-60 one-dose screen, 48 h (100 = growth as untreated, 0 = no growth, -100 = all killed)
Settings in all cases: 10 µM unless noted
NCI-H226 lung = tested on: NCI-H226 lung
NCI-H322M lung = tested on: NCI-H322M lung
HOP-62 NSCLC = tested on: HOP-62 NSCLC
NCI-H460 lung = tested on: NCI-H460 lung
HOP-92 NSCLC = tested on: HOP-92 NSCLC
NCI-H522 lung = tested on: NCI-H522 lung
A549/ATCC NSCLC = tested on: A549/ATCC NSCLC
786-0 renal = tested on: 786-0 renal
COLO 205 colon = tested on: COLO 205 colon
DU-145 prostate = tested on: DU-145 prostate

Measured: growth

CC(O)C(NC(=O)C1CCCN1C(=O)CNC(=O)C1CC(=O)NCC(=O)NC(Cc2c[nH]c3ccccc23)C(=O)NC(Cc2ccc(O)cc2)C(=O)NCC(=O)NC(CO)C(=O)NC(CCC(N)=O)C(=O)NC(Cc2c[nH]c3ccccc23)C(=O)N1)C(=O)NCC(=O)NC(CCC(N)=O)C(=O)NC(CCCNC(=N)N)C(=O)NC(CC(=O)O)C(=O)O (stereo not drawn)
inactive: NCI-H226 lung 107% | NCI-H322M lung 95.2% | HOP-62 NSCLC 105% | NCI-H460 lung 105% | HOP-92 NSCLC 94% | NCI-H522 lung 94.9% | A549/ATCC NSCLC 105% | 786-0 renal 108% | COLO 205 colon 109% | DU-145 prostate 104%

CS(=O)(=O)c1ccc(-c2nc3ccccn3c2-c2nc3ccc([N+](=O)[O-])cc3[nH]2)cc1
inactive: NCI-H226 lung 92.2% | NCI-H322M lung 92% | HOP-62 NSCLC 105% | NCI-H460 lung 101% | HOP-92 NSCLC 93.7% | NCI-H522 lung 92.4% | A549/ATCC NSCLC 99.8% | 786-0 renal 101% | COLO 205 colon 103% | DU-145 prostate 99.8%

Cc1ccc2ccc3ccc(C)nc3c2n1.Cc1ccc2ccc3ccc(C)nc3c2n1.Oc1c(Cl)cc(Cl)c2ccc(CN3CCCCC3)nc12.[Ru]
active: NCI-H226 lung -69% | NCI-H322M lung -83.4% | HOP-62 NSCLC -57.2% | NCI-H460 lung -15.2% | HOP-92 NSCLC -86.5% | NCI-H522 lung -68.8% | A549/ATCC NSCLC -42.7% | 786-0 renal -87.7% | COLO 205 colon -74.2% | DU-145 prostate -93.3%

COc1ccc(/C=C2\SC(=Nc3cc(C)on3)NC2=O)cc1
inactive: NCI-H226 lung 102% | NCI-H322M lung 97.7% | HOP-62 NSCLC 96% | NCI-H460 lung 103% | HOP-92 NSCLC 94.4% | NCI-H522 lung 100% | A549/ATCC NSCLC 102% | 786-0 renal 102% | COLO 205 colon 103% | DU-145 prostate 109%

CCN1CCN(S(=O)(=O)c2oc(-c3ccc(Cl)cc3)nc2C#N)CC1
inactive: NCI-H226 lung 106% | NCI-H322M lung 96.5% | HOP-62 NSCLC 108% | NCI-H460 lung 105% | HOP-92 NSCLC 36.7% | A549/ATCC NSCLC 95.6% | COLO 205 colon 65.5% | DU-145 prostate 81.7%
active: NCI-H522 lung -63% | 786-0 renal -49.7%

CS(=O)(=O)Nc1ccc(-c2nn(-c3ccc(S(C)(=O)=O)cc3)cc2/C=C/C(=O)c2ccc(NC(=O)CO[N+](=O)[O-])cc2)cc1
inactive: NCI-H226 lung 89.3% | NCI-H322M lung 102% | HOP-62 NSCLC 100% | NCI-H460 lung 110% | HOP-92 NSCLC 103% | NCI-H522 lung 99.1% | A549/ATCC NSCLC 101% | 786-0 renal 102% | COLO 205 colon 114% | DU-145 prostate 116%

O=C(CN1C(=O)/C(=C/c2ccccc2)SC1=S)N1CCOCC1
inactive: NCI-H226 lung 105% | NCI-H322M lung 91.9% | HOP-62 NSCLC 97% | NCI-H460 lung 105% | HOP-92 NSCLC 102% | NCI-H522 lung 68.2% | A549/ATCC NSCLC 97.4% | 786-0 renal 92.3% | COLO 205 colon 116% | DU-145 prostate 103%

CC(=NNc1ncnc2ccccc12)c1ccc(S(C)(=O)=O)cc1
inactive: NCI-H226 lung 96.8% | NCI-H322M lung 100% | HOP-62 NSCLC 95% | NCI-H460 lung 108% | HOP-92 NSCLC 95.1% | NCI-H522 lung 100% | A549/ATCC NSCLC 111% | 786-0 renal 102% | COLO 205 colon 113% | DU-145 prostate 115%

Clc1ccc2oc3c(NCCCN4CCOCC4)c4ccccc4nc3c2c1
inactive: NCI-H226 lung 16.4% | NCI-H322M lung 21.6% | HOP-62 NSCLC 43.5% | HOP-92 NSCLC 33% | NCI-H522 lung 28.2% | A549/ATCC NSCLC 25.1% | 786-0 renal 20% | COLO 205 colon 13.2% | DU-145 prostate 16.8%
active: NCI-H460 lung 6.4%

COc1ccc(C(=O)/C=C/c2ccc(Oc3nc(NCCO)nc(N4CCOCC4)n3)c(OC)c2)cc1
inactive: NCI-H226 lung 92.9% | NCI-H322M lung 96.6% | HOP-62 NSCLC 106% | NCI-H460 lung 79.8% | HOP-92 NSCLC 104% | NCI-H522 lung 66.4% | A549/ATCC NSCLC 103% | 786-0 renal 100% | COLO 205 colon 114% | DU-145 prostate 95%

O=C(N/N=C/c1ccc(Cl)s1)c1[nH]c2ccc(Br)cc2c1-c1ccccc1
active: NCI-H460 lung 3.42% | NCI-H522 lung -35.1% | 786-0 renal 7.94% | COLO 205 colon -68.4%
inactive: NCI-H226 lung 55.9% | NCI-H322M lung 49.4% | HOP-62 NSCLC 30.2% | HOP-92 NSCLC 35.6% | A549/ATCC NSCLC 21.2% | DU-145 prostate 22%

CN(C)c1ccc(/C=c2\sc3nc4ccccc4n3c2=O)cc1
inactive: NCI-H226 lung 105% | NCI-H322M lung 90.8% | HOP-62 NSCLC 108% | NCI-H460 lung 105% | HOP-92 NSCLC 103% | NCI-H522 lung 102% | A549/ATCC NSCLC 117% | 786-0 renal 98.5% | COLO 205 colon 111% | DU-145 prostate 110%

COc1cc(-c2ccc3ncnc(NC(C)c4ccccc4)c3c2)cnc1OC (stereo not drawn)
inactive: NCI-H226 lung 52.8% | NCI-H322M lung 15.4% | HOP-62 NSCLC 44.4% | NCI-H460 lung 64.5% | HOP-92 NSCLC 20.1% | NCI-H522 lung 40.9% | A549/ATCC NSCLC 41.9% | 786-0 renal 44.2% | COLO 205 colon 72.9% | DU-145 prostate 37.2%

OC1CCN(CCCOc2c3ccc(Cl)cc3nc3c2oc2ccccc23)CC1
active: NCI-H226 lung -6.33% | NCI-H322M lung -16.3% | NCI-H460 lung -9.21% | HOP-92 NSCLC -4% | NCI-H522 lung -48.9% | A549/ATCC NSCLC 9.13% | 786-0 renal -30.7% | COLO 205 colon -69% | DU-145 prostate -0.646%
inactive: HOP-62 NSCLC 12.5%

Cc1cc(=O)oc2cc(OCCCOc3ccc(/C=C/C(=O)Nc4ccc(Cl)cc4)cc3)ccc12
inactive: NCI-H226 lung 79.5% | NCI-H322M lung 83% | HOP-62 NSCLC 90.2% | HOP-92 NSCLC 25.2% | NCI-H522 lung 82.6% | A549/ATCC NSCLC 28.6% | 786-0 renal 46.4% | COLO 205 colon 68.2% | DU-145 prostate 73.6%
active: NCI-H460 lung -6.83%

Cc1nc2cnc(N)c(C#Cc3cncc(C(=O)Nc4ccc(Cl)c(C(F)(F)F)c4)c3)c2nc1C
active: HOP-92 NSCLC -23.9%
inactive: NCI-H226 lung 26.7% | NCI-H322M lung 64.9% | HOP-62 NSCLC 56.8% | NCI-H460 lung 53.8% | NCI-H522 lung 89.5% | A549/ATCC NSCLC 56.6% | 786-0 renal 64.3% | COLO 205 colon 28.5% | DU-145 prostate 69.4%

CSCCC(C(=O)O)N1C(=O)/C(=C/c2ccc(O)c(O)c2)SC1=S (stereo not drawn)
inactive: NCI-H226 lung 107% | NCI-H322M lung 91.8% | HOP-62 NSCLC 100% | NCI-H460 lung 109% | HOP-92 NSCLC 108% | NCI-H522 lung 102% | A549/ATCC NSCLC 108% | 786-0 renal 94.4% | COLO 205 colon 123% | DU-145 prostate 108%

CN(C)S(=O)(=O)c1oc(-c2ccccc2)nc1C#N
inactive: NCI-H226 lung 98.2% | NCI-H322M lung 99.6% | HOP-62 NSCLC 99.6% | NCI-H460 lung 109% | HOP-92 NSCLC 74.2% | A549/ATCC NSCLC 105% | 786-0 renal 66.1% | COLO 205 colon 75.9% | DU-145 prostate 34.7%
active: NCI-H522 lung -64.7%

CCCC(=O)NC(c1ccc(N(CC)CC)cc1)c1cc(C)c2cccnc2c1O (stereo not drawn)
inactive: NCI-H322M lung 27.8% | HOP-62 NSCLC 17.4% | HOP-92 NSCLC 46.4% | NCI-H522 lung 15.9% | A549/ATCC NSCLC 28.7% | COLO 205 colon 23.1% | DU-145 prostate 25.6%
active: NCI-H226 lung 1.21% | NCI-H460 lung 1.53% | 786-0 renal 0.0799%

COc1ccc(NC2=C(Cl)C(=O)C(C)=C(C)C2=O)cc1OC
inactive: NCI-H322M lung 101% | HOP-62 NSCLC 99.6% | NCI-H460 lung 96% | HOP-92 NSCLC 130% | NCI-H522 lung 84.7% | A549/ATCC NSCLC 87.2% | 786-0 renal 107% | COLO 205 colon 110% | DU-145 prostate 104%

C/C(=N/NC(N)=S)c1ccc(Nc2nc(SCC(C)C)nc(-c3ccc(F)cc3)c2C#N)cc1
active: NCI-H226 lung -16.9% | HOP-62 NSCLC -11.1% | NCI-H460 lung -62.2% | HOP-92 NSCLC -39.1% | A549/ATCC NSCLC -2.25% | 786-0 renal 4.53%
inactive: NCI-H322M lung 31.4% | NCI-H522 lung 34.1% | COLO 205 colon 16.8% | DU-145 prostate 18.9%

O=C(N/N=C/c1ccc[nH]1)c1[nH]c2ccc(Br)cc2c1-c1ccccc1
active: NCI-H460 lung 2.17% | NCI-H522 lung -20.2% | COLO 205 colon 6.05%
inactive: NCI-H226 lung 35.9% | NCI-H322M lung 32.4% | HOP-62 NSCLC 22.2% | HOP-92 NSCLC 15.5% | A549/ATCC NSCLC 17.6% | 786-0 renal 13.7% | DU-145 prostate 20.6%

CCN1CCN(/C(=N\c2sc(-c3ccccc3)nc2-c2ccccc2)c2ccccc2)CC1
inactive: NCI-H226 lung 56.2% | NCI-H322M lung 91.8% | HOP-62 NSCLC 95.4% | NCI-H460 lung 72.1% | NCI-H522 lung 71.6% | A549/ATCC NSCLC 80.2% | 786-0 renal 51.2% | COLO 205 colon 84.5% | DU-145 prostate 93.7%

COc1cc2nc(-c3ccc(C)cc3)cc(OCCCNCC3CCCO3)c2cc1OC (stereo not drawn)
inactive: NCI-H226 lung 89.4% | NCI-H322M lung 70.4% | HOP-62 NSCLC 75.2% | NCI-H460 lung 38% | HOP-92 NSCLC 47% | NCI-H522 lung 59.1% | A549/ATCC NSCLC 61.6% | 786-0 renal 73.5% | COLO 205 colon 45.4% | DU-145 prostate 60%

Cc1cc(C(NC(=O)CCCCCNc2cccc3c2C(=O)N(C2CCC(=O)NC2=O)C3=O)c2cccnc2)c(O)c2ncccc12 (stereo not drawn)
active: NCI-H322M lung 3.62% | HOP-92 NSCLC -3.51% | 786-0 renal 9.13% | COLO 205 colon 2.37%
inactive: NCI-H226 lung 14.2% | HOP-62 NSCLC 10.2% | NCI-H460 lung 13.6% | NCI-H522 lung 23.4% | A549/ATCC NSCLC 28% | DU-145 prostate 34.8%

Clc1ccc2c(NCCCN3CCOCC3)c3oc4ccc(Cl)cc4c3nc2c1
inactive: NCI-H226 lung 38.4% | NCI-H322M lung 48.5% | HOP-62 NSCLC 67.2% | NCI-H460 lung 13% | HOP-92 NSCLC 43.6% | NCI-H522 lung 44.9% | A549/ATCC NSCLC 53.9% | COLO 205 colon 44.5% | DU-145 prostate 57.2%
active: 786-0 renal -22.4%
